Bioassay records (PubChem BioAssay)
VDR inhibitor = Inhibitors of the vitamin D receptor (VDR): qHTS | Vitamin D3 receptor (Homo sapiens), P11473 | 400,000 compounds, 0.93% hits | VDR-SRC2-3 peptide fluorescence polarization, 2 h | Potency, µM, hits mostly inhibitors
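The screen uses fluorescence polarization to detect compounds that interfere with recruitment of the SRC2-3 coactivator peptide to VDR; plates are read after 2 h at room temperature.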
GLS inhibitor = qHTS for Inhibitors of Glutaminase (GLS); Glutaminase kidney isoform, mitochondrial (Homo sapiens), O94925; GLS enzymatic activity, qHTS titration; Potency, µM (doses to about 45.5 µM), usual class: inhibitors; 410,000 compounds, 0.21% hits; AID 624170, 2012
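Assay buffer: 45 mM KH2PO4 pH 8.2, 0.02% Tween-20. hKGA acts on L-glutamine (1 mM solution added); product glutamate is reported by an oxidase/peroxidase Amplex Red coupling, with fluorescence taken at baseline and 30 min.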
PI4K2A block = qHTS for small molecular inhibitors of PI4K2A; Phosphatidylinositol 4-kinase type 2-alpha (Homo sapiens), Q9BTU6; purified PI4K2A, ADP-Glo luminescence, 1 h; hits give low values; activity change, negative = inhibition, % at 76.9 µM; 420,000 compounds, 0.13% hits; in the data active means activity change below about -50%; inconclusive means mostly about -30% to -49%
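PI4K2A activity was measured by ADP-Glo luminescence: enzyme (4 ug/mL stock) and phosphatidylinositol (1.2 mM stock) in Tris pH 7.5/MgCl2/EGTA/Triton X-100 buffer were reacted with ATP (300 microM stock) for one hour at ambient temperature.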
PLK1 PBD block = qHTS for Inhibitors of PLK1-PDB (polo-like kinase 1 - polo-box domain): Primary Screen; Serine/threonine-protein kinase PLK1 (Homo sapiens), P53350; 360,000 compounds, 2.8% hits; AID 720504, 2013; Plk1 PBD binding of FITC phosphopeptide, fluorescence polarization; Potency, µM, most hits filed as inhibitors; further: series mostly up to about 57 µM; nearly all actives have a fitted effect of over 65% in size
KAT2A inh = qHTS Assay for Inhibitors of GCN5L2 | 390,000 compounds, 0.21% hits | Histone acetyltransferase KAT2A (Homo sapiens), Q92830 | GCN5L2 HAT assay, ThioGlo1 CoA-SH fluorescence | Potency, µM (series often up to 58.9 µM), most hits filed as inhibitors
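GCN5L2 (20nM final) in 50mM HEPES, 0.1mM EDTA pH 7.5, 0.01% Tween-20 was preincubated 15 min at room temperature with compound, then given ThioGlo1 (50uM), H3(1-25) peptide (75uM) and acetyl-CoA (70uM); CoA-thiol fluorescence (Ex340/Em540) was read at 0 and 20 min.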
Numbers stand for hits; – = inactive; ? = inconclusive; · = no result given; ! = repeats disagree; [ ] = dose if it differs, or a comment. This is a sample that favours compounds with a hit; in the whole collection about 3.1% have one here. Unless noted, the call rests on the fitted dose curve; in most records, active means well fitted curve in the direction sought with a large enough effect; inconclusive means small, poorly fitted or top-dose-only effect, or another doubt; inactive means no such curve, though single readings can be large; an effect the other way counts as inactive or inconclusive.

SMILES	VDR inhibitor	GLS inhibitor	PI4K2A block	PLK1 PBD block	KAT2A inh
O=C(Nc1c(-c2ccc3c(c2)OCO3)[nH][nH]c1=O)c1ccccc1	·	–	-59.9	13.4µM	·
C=CCn1c(=S)[nH]c2scc(-c3cccs3)c2c1=O	–	–	–	–	–
Cn1c(=O)[nH]c(=O)c2c1nc(Br)n2CCCc1ccccc1	·	·	·	·	–
Cc1c(C(=O)N2CCN(c3cccc(Cl)c3)CC2)cccc1[N+](=O)[O-]	?	–	–	30µM	–
COc1ccc(NN=Nc2nc3c([nH]2)c(=O)n(C)c(=O)n3C)cc1	?	–	–	4.74µM	–
Fc1cccc(Cl)c1/C=N/n1c(-c2cccnc2)n[nH]c1=S	–	–	–	17µM	–
Cc1cc2nc(CCl)cc(=O)n2[nH]1	–	–	–	–	?
COc1cc(CN2CC(=O)N(c3cc(Cl)ccc3C)C2=S)cc(OC)c1OC	?	–	–	15µM	–
CCCCS(=O)(=O)Nc1ccc(C)cn1	?	–	–	21µM	–
CCOc1ccc(-c2nnc(-c3ccncc3)o2)cc1	71µM	–	–	27µM	–
CCCCc1ncc(CN2CCC(n3nccc3NC(=O)c3ccccc3OC)CC2)[nH]1	?	–	–	23.8µM	–
Cc1ccc(C)c(-n2c3nc(=O)[nH]c(=O)c-3cc3cc([N+](=O)[O-])ccc32)c1	?	–	?	7.52µM	–
COc1ccc2[nH]c3c(c2c1)CCN[C@]31C(=O)N(Cc2cn(Cc3ccccc3)nn2)c2ccc(F)cc21	·	·	–	·	·
CCOC(=O)c1c(C)[nH]c(C(=O)COC(=O)CNC(=O)c2ccc(Br)cc2)c1C	–	–	–	–	–
Cc1ccc(NC(=S)Nc2cccc3cnccc23)cc1C	?	–	–	26.7µM	–
[N-]=[N+]=CC(=O)c1ccnc(C(=O)C=[N+]=[N-])c1	–	–	–	26.7µM	–
Fc1cccc(-c2csc(-c3ccno3)n2)c1	–	–	–	?	–
COc1cccc(-c2cc(N(C)Cc3ccco3)ncn2)c1	45µM	·	·	·	–
COc1ccc(-c2sc(N)nc2-c2ccccc2)cc1	–	·	·	·	·
CCCC(=O)N1CCCC(c2nc(-c3cccs3)no2)C1 (stereo unspecified)	–	–	–	30µM	–
COc1ccccc1NS(=O)(=O)c1cc(NC(=O)C(C)NC(N)=O)ccc1N1CCCC1 (stereo unspecified)	?	–	–	13µM	–
CCOC(=O)c1c(/N=C/N(C)C)sc(/C=N/Nc2ccccc2)c1-c1ccccc1Cl	–	–	–	–	–
C(=N\Nc1nc(-c2ccccc2)cs1)/c1ccncc1	–	?	–	–	–
C=CC1C(N2CCOCC2)C(C)(C)S1(=O)=O (stereo unspecified)	–	?	–	9.5µM	–
CCOC(=O)c1c(NC(=O)COC)sc(C)c1C	–	–	–	–	–
SMILES	VDR inhibitor	GLS inhibitor	PI4K2A block	PLK1 PBD block	KAT2A inh
CCN1C(=O)c2ccccc2C1Nc1cccc(OCCN2CCCCC2)c1 (stereo unspecified)	·	–	·	·	·
O=C(C1CCN(c2nc(-c3ccc(Br)cc3)cs2)CC1)N1CCNCC1	·	·	–	·	·
CC1=NN(c2nc(-c3ccc(C)cc3)cs2)C(=O)C1N=Nc1cccc(O)c1 (stereo unspecified)	79µM	?	–	4.7µM	–
FC(F)(F)c1cccc(NC(=S)NNC(=S)Nc2ccc(Cl)cc2)c1	·	·	·	·	–
COCCn1c(SCC(=O)Nc2cccc(S(N)(=O)=O)c2)nc2cc(Cl)ccc2c1=O	?	?	–	7.52µM	–
COc1cccc(OC)c1C(=O)Nc1ccc(-c2nc3ncccc3o2)cc1	–	–	–	·	–
O=C(C(Br)=Cc1ccccc1)c1ccccc1	22µM	–	–	?	·
